# Results filed as inconclusive are left out. Values without a mark were called inactive. The source made the active and inactive calls. Calls come from the whole dose curve; as a rule, active = well fitted curve in the direction sought with a large enough effect; inconclusive = small, poorly fitted or top-dose-only effect, or another doubt; inactive = no such curve, though single readings can be large; an effect the other way counts as inactive or inconclusive. Where a SMILES comes first, the peptide text is derived from it. [ ]: non-standard residue; d: D form. pGlu = O=C1CC[C@@H](C(=O)O)N1; Thz = O=C(O)[C@@H]1CSCN1
# Tested on: MCC-13
# Assay: qHTS assay to identify novel small-molecules to repurpose for Merkel cell carcinoma treatment (AID 1296009); note: nearly all actives have a fitted effect of over 60% in size
# Conditions: MCC and control cell lines, CellTiter-Glo viability, 72 h; series mostly up to 46 µM; activity change, negative = cytotoxicity: at the top concentration
# Procedure, shortened: (§1)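 qHTS format: cells treated with library compounds in DMSO across 8 (NPC) or 11 (MIPE) concentrations. Readout after 72 hr at 37 degree celsius was CellTiter-Glo luminescence.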
# % is set by controls: 0 for no effect and ±100 for the full control effect; potency is the fitted concentration of half-maximal effect.
SMILES,"activity change, negative = cytotoxicity",outcome,Potency
O=Cc1ccc(O)c(O)c1O,-2.44%,,
Cc1[nH]cnc1CN1CCc2c(c3ccccc3n2C)C1=O,-4.17%,,
O=c1cc(-c2ccccc2)oc2ccccc12,-16.2% [at 92.7 µM],,
Nc1ccc(O)c([N+](=O)[O-])c1,-16.3% [at 92.7 µM],,
O=c1[nH]c2ccccc2n1CCCN1CCN(C(c2ccccc2)c2ccccc2)CC1,-32.9%,,
Nc1ccc([N+](=O)[O-])cc1O,-13.2% [at 92.7 µM],,
Cc1cc(O)c2ccccc2c1O,4.55%,,
O=C(O)/C=C\C(=O)O,16%,,
CC(C(=O)O)c1ccc(C(=O)c2ccccc2)s1 (configuration not stated),,inactive,
CCCSc1ccc2nc(NC(=O)OC)[nH]c2c1,,,1.68 µM (active)
Clc1ccccc1-c1nc(-c2ccncc2)no1,-5.92%,,
Nc1nc2ccc([N+](=O)[O-])cc2s1,-1.86% [at 92.7 µM],,
CC1(C)S[C@@H]2[C@H](NC(=O)[C@H](N)c3ccccc3)C(=O)N2[C@H]1C(=O)O,12%,,
COC(=O)Nc1nc2ccc(C(=O)C3CC3)cc2[nH]1,,,7.5 µM (active)
Oc1c(Br)cc(Br)c2cccnc12,-25.5%,,

# Tested on: MCC-26
# Assay: as above
# Conditions: MCC and control cell lines, CellTiter-Glo viability, 72 h; series mostly up to 46 µM; activity change, negative = cytotoxicity: at the top concentration
# Procedure, shortened: as §1
row,SMILES,"activity change, negative = cytotoxicity"
1,C#C[C@]1(O)CC[C@H]2[C@@H]3CCc4cc(O)ccc4[C@H]3CC[C@@]21C,-20.8%
2,CC(C(=O)O)c1ccc(C(=O)c2ccccc2)s1 (configuration not stated),1.14%
3,Nc1nc2ccc([N+](=O)[O-])cc2s1,1.03% [at 92.7 µM]
4,Oc1c(Br)cc(Br)c2cccnc12,-24.8%

# Tested on: MKL-1
# Assay: as above
# Conditions: MCC and control cell lines, CellTiter-Glo viability, 72 h; series mostly up to 46 µM; activity change, negative = cytotoxicity: at the top concentration
# Procedure, shortened: as §1
SMILES,"activity change, negative = cytotoxicity",Potency
Cc1[nH]cnc1CN1CCc2c(c3ccccc3n2C)C1=O,6.02%,
O=c1cc(-c2ccccc2)oc2ccccc12,7.22% [at 92.7 µM],
COC(=O)C1=C(C)NC(C)=C(C(=O)OCC(C)C)C1c1ccccc1[N+](=O)[O-] (configuration not stated),,21.1 µM (active)
Cc1cc(O)c2ccccc2c1O,,21.1 µM (active)
O=C(O)/C=C\C(=O)O,0.211%,
CC(C(=O)O)c1ccc(C(=O)c2ccccc2)s1 (configuration not stated),1.63%,
Clc1ccccc1-c1nc(-c2ccncc2)no1,0.786%,
Nc1nc2ccc([N+](=O)[O-])cc2s1,3% [at 92.7 µM],
CC1(C)S[C@@H]2[C@H](NC(=O)[C@H](N)c3ccccc3)C(=O)N2[C@H]1C(=O)O,7.43%,
Oc1c(Br)cc(Br)c2cccnc12,,11.9 µM (active)

# Tested on: MKL-2
# Assay: as above
# Conditions: MCC and control cell lines, CellTiter-Glo viability, 72 h; series mostly up to 46 µM; activity change, negative = cytotoxicity: at the top concentration
# Procedure, shortened: as §1
SMILES,"activity change, negative = cytotoxicity",Potency
Cc1[nH]cnc1CN1CCc2c(c3ccccc3n2C)C1=O,0.689%,
COC(=O)C1=C(C)NC(C)=C(C(=O)OCC(C)C)C1c1ccccc1[N+](=O)[O-] (configuration not stated),,5.96 µM (active)
O=C(O)/C=C\C(=O)O,20.1%,
CC(C(=O)O)c1ccc(C(=O)c2ccccc2)s1 (configuration not stated),7.33%,
Clc1ccccc1-c1nc(-c2ccncc2)no1,2.98%,
Nc1nc2ccc([N+](=O)[O-])cc2s1,-14.5% [at 92.7 µM],
CC1(C)S[C@@H]2[C@H](NC(=O)[C@H](N)c3ccccc3)C(=O)N2[C@H]1C(=O)O,13.3%,
Oc1c(Br)cc(Br)c2cccnc12,,4.22 µM (active)

# Tested on: NIH3T3
# Assay: as above
# Conditions: MCC and control cell lines, CellTiter-Glo viability, 72 h; at 44.8 µM (top of the series) unless noted
# Procedure, shortened: as §1
row,SMILES,outcome
1,CN(CCCOc1ccc(Cc2ccccc2)cc1)CCC(=O)O,inactive
2,CC(=O)O[C@H]1C[C@@]2(C)[C@@H](C[C@@H](O)[C@H]3[C@@]4(C)CC[C@@H](O)[C@@H](C)[C@@H]4CC[C@@]32C)/C1=C(\CCC=C(C)C)C(=O)O,inactive
3,O=[N+]([O-])c1ccc(CNc2nc(NCc3cccc(C(F)(F)F)c3)nc3nc[nH]c23)cc1,inactive
4,O=C1CN(/N=C/c2ccc([N+](=O)[O-])o2)C(=O)N1,inactive
5,O=C1CC[C@@H](C(=O)N2CSC[C@H]2C(=O)O)N1 ([pGlu]-[Thz]-OH),inactive

# Tested on: UISO
# Assay: as above
# Conditions: MCC and control cell lines, CellTiter-Glo viability, 72 h; series mostly up to 46 µM; activity change, negative = cytotoxicity: at the top concentration
# Procedure, shortened: as §1
SMILES,"activity change, negative = cytotoxicity [%]",Potency
Cc1[nH]cnc1CN1CCc2c(c3ccccc3n2C)C1=O,25.1,
COC(=O)C1=C(C)NC(C)=C(C(=O)OCC(C)C)C1c1ccccc1[N+](=O)[O-] (configuration not stated),,23.7 µM (active)
O=C(O)/C=C\C(=O)O,11.8,
CC(C(=O)O)c1ccc(C(=O)c2ccccc2)s1 (configuration not stated),26,
Clc1ccccc1-c1nc(-c2ccncc2)no1,-2.14,
CC1(C)S[C@@H]2[C@H](NC(=O)[C@H](N)c3ccccc3)C(=O)N2[C@H]1C(=O)O,26.3,
Oc1c(Br)cc(Br)c2cccnc12,,7.5 µM (active)

# Tested on: WaGa
# Assay: as above
# Conditions: MCC and control cell lines, CellTiter-Glo viability, 72 h; series mostly up to 46 µM; activity change, negative = cytotoxicity: at the top concentration
# Procedure, shortened: as §1
SMILES,"activity change, negative = cytotoxicity [%]",Potency
Cc1[nH]cnc1CN1CCc2c(c3ccccc3n2C)C1=O,10.1,
COC(=O)C1=C(C)NC(C)=C(C(=O)OCC(C)C)C1c1ccccc1[N+](=O)[O-] (configuration not stated),,21.1 µM (active)
Cc1cc(O)c2ccccc2c1O,,23.7 µM (active)
O=C(O)/C=C\C(=O)O,5.16,
CC(C(=O)O)c1ccc(C(=O)c2ccccc2)s1 (configuration not stated),-1.59,
O=C1CN(/N=C/c2ccc([N+](=O)[O-])o2)C(=O)N1,,23.7 µM (active)
Clc1ccccc1-c1nc(-c2ccncc2)no1,4.01,
CC1(C)S[C@@H]2[C@H](NC(=O)[C@H](N)c3ccccc3)C(=O)N2[C@H]1C(=O)O,8.23,
Oc1c(Br)cc(Br)c2cccnc12,,11.9 µM (active)

# Tested on: C33A
# Assay: Primary qHTS to identify gynecologic anti-cancer compounds using libraries of approved drugs and bioactive compounds (AID 1345084); note: nearly all actives have a fitted effect of over 55% in size
# Conditions: Gynecologic cancer cell panel viability, ATPlite luminescence, 48 h; series mostly up to 57.5 µM; activity change, negative = cytotoxicity: at the top concentration
# Procedure, shortened: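 Measured: luminescence after ATPlite addition (15 min, RT). Exposure: 48 h, 37 C, 5% CO2.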
SMILES,"activity change, negative = cytotoxicity",Potency
O=Cc1ccc(O)c(O)c1O,5.49%,
CN1[C@@H]2CC[C@H]1CC(OC(=O)C(CO)c1ccccc1)C2 (some centres not stated),10.6%,
O=C(O)c1cc(O)c(O)c(O)c1,1.3%,
Cc1[nH]cnc1CN1CCc2c(c3ccccc3n2C)C1=O,-3.69%,
O=C(O)CC1CC(c2ccccc2)=NO1 (configuration not stated),15.8% [at 25.3 µM],
CN(CCCOc1ccc(Cc2ccccc2)cc1)CCC(=O)O,6.71%,
COC(=O)C1=C(C)NC(C)=C(C(=O)OCC(C)C)C1c1ccccc1[N+](=O)[O-] (configuration not stated),-15.9%,
O=C(O)[C@H](CC(=O)N1C[C@H]2CCCC[C@H]2C1)Cc1ccccc1,-14.3%,
NC(=O)C(c1ccccc1)(c1ccccc1)[C@@H]1CCN(CCc2ccc3c(c2)CCO3)C1,-0.167%,
C#C[C@]1(O)CC[C@H]2[C@@H]3CCc4cc(O)ccc4[C@H]3CC[C@@]21C,-2.18%,
Nc1ccc(O)c([N+](=O)[O-])c1,6.11% [at 116 µM],
O=c1[nH]c2ccccc2n1CCCN1CCN(C(c2ccccc2)c2ccccc2)CC1,-12.7%,
Nc1ccc([N+](=O)[O-])cc1O,-19.9% [at 116 µM],
CC(=O)O[C@H]1C[C@@]2(C)[C@@H](C[C@@H](O)[C@H]3[C@@]4(C)CC[C@@H](O)[C@@H](C)[C@@H]4CC[C@@]32C)/C1=C(\CCC=C(C)C)C(=O)O,11.9%,
COc1cc(CNC(=O)CCCC/C=C/C(C)C)ccc1O,-12.4%,
Fc1ccc2[nH]c(CN3CCN(c4ccccn4)CC3)cc2c1,9.81%,
O=C(Nc1ccc2[nH]ncc2c1)C1CCC1,4.86%,

SMILES,"activity change, negative = cytotoxicity",Potency
Cc1cc(O)c2ccccc2c1O,-2.22%,
O=[N+]([O-])c1ccc(CNc2nc(NCc3cccc(C(F)(F)F)c3)nc3nc[nH]c23)cc1,37%,
O=C(O)/C=C\C(=O)O,9.83%,
CCCCN(CC)c1nc(C)nc2c1c(C)cn2-c1c(C)cc(C)cc1C,19.1%,
CC(C(=O)O)c1ccc(C(=O)c2ccccc2)s1 (configuration not stated),-1.28%,
O=C1CN(/N=C/c2ccc([N+](=O)[O-])o2)C(=O)N1,-24.6%,
CC1(C)[C@@H](O[C@H]2O[C@H](C(=O)O)[C@@H](O)[C@H](O)[C@H]2O[C@@H]2O[C@H](C(=O)O)[C@@H](O)[C@H](O)[C@H]2O)CC[C@]2(C)[C@H]3C(=O)C=C4[C@@H]5C[C@@](C)(C(=O)O)CC[C@]5(C)CC[C@@]4(C)[C@]3(C)CC[C@@H]12,9.83% [at 25.3 µM],
COc1ccc(/C=C/C(=O)Nc2ccccc2C(=O)O)cc1OC,-1.91%,
CC(C(=O)O)c1ccc(C(=O)c2cccs2)cc1 (configuration not stated),14.9%,
Clc1ccccc1-c1nc(-c2ccncc2)no1,-23.3%,
Nc1nc2ccc([N+](=O)[O-])cc2s1,4.04% [at 116 µM],
COC(=O)C1=C(C)NC(C)=C(C(=O)OC)C1c1cccc(NC(=O)NCCCN2CCC(c3cccc(OC)c3)CC2)c1,-4.91%,
O=C1CC[C@@H](C(=O)N2CSC[C@H]2C(=O)O)N1 ([pGlu]-[Thz]-OH),1.48%,
CC1(C)S[C@@H]2[C@H](NC(=O)[C@H](N)c3ccccc3)C(=O)N2[C@H]1C(=O)O,-0.336%,
COC(=O)Nc1nc2ccc(C(=O)C3CC3)cc2[nH]1,,12.6 µM (active)
Oc1c(Br)cc(Br)c2cccnc12,-17.9%,
S=c1[nH]c2ccccc2s1,9.11% [at 116 µM],

# Reference: PubChem BioAssay (NCATS)
